Counter-ions that a name gives are not always drawn.
What follows are molecules tested on Saccharomyces cerevisiae BY4741 SeMeCo community (assay: z-score of subpopulation abundance vs DMSO median, subpopulation auxotrophic for HL; higher = larger share of this subpopulation than in DMSO controls). Settings: 10 µM; 24 h; SM minimal medium; subpopulation (auxotrophy): HL.
Procedure: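 Fluorescent four-plasmid SeMeCo (self-establishing metabolically cooperating S. cerevisiae BY4741 community; plasmids pH-mRuby2, pL-mWasabi, pU-eCFP, pM-TagRFP657) was grown 24 h in minimal SM medium with each Selleck FDA-approved drug at 10 µM in 384-well plates. Cells were fixed and imaged by high-content confocal microscopy. For each auxotrophic subpopulation (and the prototroph), a z-score gives the deviation from the DMSO vehicle-control population median.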

First: C=CN1CCCC1=O.II [Povidone iodine]
Second: NC(=O)CN1CCCC1=O [Piracetam]
The “z-score of subpopulation abundance” value of the first is higher: 2.13 for the first, 0.98 for the second.

Going from `NCC(O)c1ccc(O)cc1` (racemic) [(+,-)-Octopamine HCl] to `NCCc1c[nH]c2ccc(O)cc12` [Serotonin HCl], the “z-score of subpopulation abundance” value rises from -1.17 to -0.74.

Going from `O=c1cccc2n1C[C@@H]1CNC[C@H]2C1` [Cytisine] to `CCCN1C[C@H](CSC)C[C@@H]2c3cccc4[nH]cc(c34)C[C@H]21` [Pergolide Mesylate], the “z-score of subpopulation abundance” value rises from -0.4 to -0.35.

Compared with `COc1ccc2[nH]cc(CCN)c2c1` [5-Methoxytryptamine], `COc1ccc2c3c([nH]c2c1)C(C)=NCC3` [Harmaline] is higher in “z-score of subpopulation abundance” value: -0.31 for the first, 1.95 for the second.

Going from `CC(=O)O[C@H]1C[C@@H]2CC[C@@H]3[C@H](CC[C@@]4(C)[C@H]3C[C@H]([N+]3(C)CCCCC3)[C@@H]4OC(C)=O)[C@@]2(C)C[C@@H]1[N+]1(C)CCCCC1` [Pancuronium dibromide] to `CN[C@@H]1[C@@H](O)[C@@H](O[C@@H]2[C@@H](O)[C@H](O[C@H]3O[C@H](CN)CC[C@H]3N)[C@@H](N)C[C@H]2N)OC[C@]1(C)O.CN[C@@H]1[C@@H](O)[C@@H](O[C@@H]2[C@@H](O)[C@H](O[C@H]3O[C@H]([C@@H](C)N)CC[C@H]3N)[C@@H](N)C[C@H]2N)OC[C@]1(C)O.CN[C@@H]1[C@@H](O)[C@@H](O[C@@H]2[C@@H](O)[C@H](O[C@H]3O[C@H]([C@@H](C)NC)CC[C@H]3N)[C@@H](N)C[C@H]2N)OC[C@]1(C)O` [Gentamicin Sulfate], the “z-score of subpopulation abundance” value falls from 0.38 to -1.11.

First: N[C@@H]1C[C@H]1c1ccccc1 [Tranylcypromine (2-PCPA) HCl]
Second: C=C[C@H]1CN2CC[C@H]1C[C@H]2[C@H](O)c1ccnc2ccccc12 [Cinchonidine]
The “z-score of subpopulation abundance” value of the first is lower: -0.72 for the first, -0.64 for the second.

Going from `CCN(C)C(=O)Oc1cccc([C@H](C)N(C)C)c1` [Rivastigmine Tartrate] to `CN(C)C(=O)Oc1ccc[n+](C)c1` [Pyridostigmine Bromide], the “z-score of subpopulation abundance” value rises from 0.04 to 0.3.

Compared with `CC1(C)SC2C(N)C(=O)N2C1C(=O)O` (centres undefined) [6-Aminopenicillanic acid], `CC(=O)OCC1=C(C(=O)O)N2C(=O)C(N)C2SC1` (centres undefined) [7-Aminocephalosporanic acid] is higher in “z-score of subpopulation abundance” value: -0.37 for the first, -0.23 for the second.

Compared with `Cc1cc(O)ccc1Cl` [Chlorocresol], `Oc1cc(Cl)ccc1Oc1ccc(Cl)cc1Cl` [Triclosan] is higher in “z-score of subpopulation abundance” value: -0.86 for the first, -0.78 for the second.

Compared with `CC[C@@H](C(N)=O)N1CCCC1=O` [Levetiracetam], `COC(=O)C1=CCCN(C)C1` [Arecoline HBr] is higher in “z-score of subpopulation abundance” value: -1.01 for the first, 0.21 for the second.

Going from `CCC1=C[C@H]2CN3CCc4c([nH]c5ccccc45)[C@](C(=O)OC)(C2)[C@H]13` [Catharanthine] to `CC[C@H]1[C@@H]2C[C@H]3[C@@H]4N(C)c5ccccc5[C@]45C[C@@H]([C@@H]2[C@H]5O)N3[C@@H]1O` [Ajmaline], the “z-score of subpopulation abundance” value rises from -1.12 to -1.02.

Compared with `C[C@H]1O[C@H](O[C@H]2[C@H](O)[C@@H](O)[C@@H](O)[C@H](O)[C@@H]2O)[C@@H](N)C[C@@H]1NC(=N)C(=O)O` [Kasugamycin hydrochloride], `CN[C@@H]1[C@@H](O)[C@@H](O[C@@H]2[C@@H](O)[C@H](O[C@H]3O[C@H]([C@@H](C)O)[C@@H](O)[C@H](O)[C@H]3N)[C@@H](N)C[C@H]2N)OC[C@]1(C)O` [Geneticin (G418 Sulfate)] is higher in “z-score of subpopulation abundance” value: -0.07 for the first, -0.02 for the second.

Compared with `CCN(CC)CCOC(=O)C(O)(c1ccccc1)c1ccccc1` [Benactyzine hydrochloride], `CC[N+](C)(CC)CCOC(=O)C(O)(c1ccccc1)c1ccccc1` [Methylbenactyzine Bromide] is lower in “z-score of subpopulation abundance” value: -0.47 for the first, -0.61 for the second.

Compared with `C[CH2][Hg][S]c1ccccc1C(=O)[O-].[Na+]` [Thimerosal], `CCN(C)C(=O)Oc1cccc([C@H](C)N(C)C)c1` [Rivastigmine] is lower in “z-score of subpopulation abundance” value: 11.9 for the first, -0.54 for the second.

First: CN(C)[C@@H]1C(=O)C(C(N)=O)=C(O)[C@@]2(O)C(=O)C3=C(O)c4c(O)cccc4[C@@](C)(O)[C@H]3[C@H](O)[C@@H]12 [Oxytetracycline (Terramycin)]
Second: CN(C)[C@@H]1C(=O)C(C(N)=O)=C(O)[C@@]2(O)C(=O)C3=C(O)c4c(O)ccc(Cl)c4[C@@](C)(O)[C@H]3C[C@@H]12 [Chlortetracycline HCl]
The “z-score of subpopulation abundance” value of the first is higher: 0.77 for the first, 0.38 for the second.

Compared with `C=C(C)[C@H]1Cc2c(ccc3c2O[C@@H]2COc4cc(OC)c(OC)cc4[C@@H]2C3=O)O1` [Rotenone (Barbasco)], `COc1ccc2c(c1)[C@]13CCCC[C@@H]1[C@H](C2)N(C)CC3` [Dextromethorphan hydrobromide hydrate] is lower in “z-score of subpopulation abundance” value: 0.53 for the first, -0.33 for the second.

Compared with `C[N+]12CCC(CC1)C(OC(=O)C(O)(c1ccccc1)c1ccccc1)C2` (centres undefined) [Clidinium Bromide], `Cn1cc(C2=C(c3cn(C4CCN(Cc5ccccn5)CC4)c4ccccc34)C(=O)NC2=O)c2ccccc21` is lower in “z-score of subpopulation abundance” value: -0.33 for the first, -1.11 for the second.
